From PubChem BioAssay (EPA / NIEHS) come the findings set out here.

For orientation: AC50 means the concentration at which the activity in the assay is half-maximal.

Assay [1] is described as follows: ATG_GLI_CIS: Attagene CIS-FACTORIAL HepG2 Assay for human Zinc Finger Protein GLI1 (AID 2282945). To be noted: HepG2, Attagene cis-factorial reporter mRNA, GLI element; actives raise or lower the signal. In short, it runs like this: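 HepG2 cells transiently transfected with cis-promoter multiplexed reporter units report endogenous transcription factor activity. After 24 h chemical exposure, reporter mRNA was quantified by RT-PCR, 6-FAM labelling, HpaI digestion and capillary electrophoresis, with bidirectional fitting against DMSO.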

Assay [2] is described as follows: ATG_GRE_CIS: Attagene CIS-FACTORIAL HepG2 Assay for human Glucocorticoid Response Elements (GRE) (AID 2282947). To be noted: HepG2 GRE cis-reporter, Attagene multiplex mRNA; actives raise or lower the signal. The essentials: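 Following 24 h chemical exposure of transiently transfected HepG2 cells, total RNA was reverse-transcribed and reporter cDNA amplified, fluorescently labelled and sized by capillary electrophoresis. Signal gain or loss was fitted relative to DMSO vehicle.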

Assay [3] in a line: ATG_ISRE_CIS: Attagene CIS-FACTORIAL HepG2 Assay for human Interferon Regulatory Factor 1 (IRF1) binding to an Interferon-Stimulated Response Element (ISRE) (AID 2282948). To be noted: HepG2 ISRE cis-reporter (Attagene), mRNA transcription readout; actives raise or lower the signal. In short, it runs like this:
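Transiently transfected HepG2 cells carrying cis-element reporter units, dosed 24 hours. Reporter mRNA quantified by RT-PCR, fluorescent primer extension, HpaI digestion and capillary electrophoresis. Bidirectional fitting relative to DMSO.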

Assay [4] can be described thus: ATG_M_32_CIS: Attagene CIS-FACTORIAL HepG2 Assay for M32 Transcription Factor (Internal Marker) (AID 2282949).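 Further: background control marker of the multiplexed CIS panel rather than a real target.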 To be noted: HepG2 Attagene cis-factorial M32 reporter, mRNA; actives raise or lower the signal. In short, it runs like this:
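HepG2 cells transiently transfected with multiplexed cis-regulated reporter units, dosed 24 h. Reporter mRNA quantified by RT-PCR, 6-FAM labelling, HpaI digestion and capillary electrophoresis; bidirectional fit vs DMSO.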

The target of assay [5] is Hypoxia-inducible factor 1-alpha (Homo sapiens) (UniProt Q16665). As to the kind of experiment: ATG_HIF1a_CIS: Attagene CIS-FACTORIAL HepG2 Assay for human Hypoxia Inducible Factor 1 (HIF1A) (AID 2282951). The note with it: HepG2 Attagene cis-factorial HIF1a reporter transcription; actives raise or lower the signal. In short, it runs like this:
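Endogenous-TF cis reporter readout, human HepG2 cells, 24 h incubation; mRNA detected via RT-PCR and capillary electrophoresis fluorescence; DMSO-normalised bidirectional fitting.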

Assay [6] addresses Hepatocyte nuclear factor 6 (Homo sapiens) (UniProt Q9UBC0). In words: ATG_HNF6_CIS: Attagene CIS-FACTORIAL HepG2 Assay for human Hepatocyte Nuclear Factor 6 (HNF6) (AID 2282952). To be noted: HepG2 Attagene cis-factorial HNF6 reporter transcription; actives raise or lower the signal. The essentials: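 Multiplexed mRNA reporter assay in transfected HepG2; 24 h dosing; RT-PCR plus capillary electrophoresis fluorescence; DMSO-referenced bidirectional curve fitting.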

The target of assay [7] is Heat shock factor protein 1 (Homo sapiens) (UniProt Q00613). As to the kind of experiment: ATG_HSE_CIS: Attagene CIS-FACTORIAL HepG2 Assay for human Heat Shock Transcription Factor 1 (HSE) (AID 2282953). The note with it: HepG2 HSE cis-reporter, Attagene RNA transcription; actives raise or lower the signal. The essentials: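 HepG2 cells transiently transfected with multiple reporter transcription units under cis-regulatory promoter control, measuring endogenous transcription factor activity. After 24 h chemical exposure, reporter mRNA quantified by RT-PCR, fluorescent labelling, HpaI digestion and capillary electrophoresis; bidirectional fit versus DMSO.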
Heat shock factor protein 1 (Homo sapiens), sequence (Q00613 whole entry, looked up): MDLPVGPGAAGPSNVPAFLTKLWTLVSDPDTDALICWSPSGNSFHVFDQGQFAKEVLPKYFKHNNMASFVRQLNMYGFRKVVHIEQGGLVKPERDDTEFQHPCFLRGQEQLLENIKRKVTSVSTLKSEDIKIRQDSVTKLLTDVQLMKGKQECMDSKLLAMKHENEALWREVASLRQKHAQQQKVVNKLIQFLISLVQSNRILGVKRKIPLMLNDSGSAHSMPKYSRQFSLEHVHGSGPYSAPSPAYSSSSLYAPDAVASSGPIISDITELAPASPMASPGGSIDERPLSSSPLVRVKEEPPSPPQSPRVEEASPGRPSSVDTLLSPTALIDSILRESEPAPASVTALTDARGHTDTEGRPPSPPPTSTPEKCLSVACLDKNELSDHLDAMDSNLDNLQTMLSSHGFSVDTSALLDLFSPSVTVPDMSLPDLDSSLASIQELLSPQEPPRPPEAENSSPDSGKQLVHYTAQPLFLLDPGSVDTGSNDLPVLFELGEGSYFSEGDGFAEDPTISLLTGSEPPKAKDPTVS

Assay [8] is described as follows: ATG_MRE_CIS: Attagene CIS-FACTORIAL HepG2 Assay for human Metal Responsive Element (MRE) (AID 2282954). To be noted: HepG2 MRE cis-reporter transcription, Attagene multiplex; actives raise or lower the signal. In short, it runs like this: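 Step one: transfect HepG2 with cis-regulated reporter units. Step two: dose 24 h. Step three: isolate RNA, RT-PCR, 6-FAM label, HpaI digest, capillary electrophoresis. Fit bidirectionally to DMSO.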

Assay [9] is described as follows: ATG_PBREM_CIS: Attagene CIS-FACTORIAL HepG2 Assay for human Phenobarbital-responsive Enhancer Module (PBREM) (AID 2282955). To be noted: HepG2 PBREM cis-reporter, Attagene multiplexed transcription; actives raise or lower the signal. The essentials:
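Readout: reporter mRNA, fluorescent RT-PCR fragments separated by capillary electrophoresis. System: HepG2 transiently transfected with cis-regulated reporter units. Exposure: 24 h. Analysis: bidirectional, DMSO baseline.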

Assay [10] deals with Paired box protein Pax-6 (Homo sapiens) (UniProt P26367). As to the kind of experiment: ATG_Pax6_CIS: Attagene CIS-FACTORIAL HepG2 Assay for human Paired Box 6 (PAX6) (AID 2282956). The note with it: HepG2 CIS-FACTORIAL PAX6 reporter transcription, RNA readout; actives raise or lower the signal. The essentials: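 HepG2 cells transiently transfected with cis-promoter-driven multiplexed reporter units sensing endogenous transcription factor activity; 24 h chemical exposure. Reporter mRNA quantified by RT-PCR, 6-FAM labelling, HpaI digestion and capillary electrophoresis; bidirectional fit versus DMSO baseline.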
Paired box protein Pax-6 (Homo sapiens), sequence (P26367 whole entry, looked up): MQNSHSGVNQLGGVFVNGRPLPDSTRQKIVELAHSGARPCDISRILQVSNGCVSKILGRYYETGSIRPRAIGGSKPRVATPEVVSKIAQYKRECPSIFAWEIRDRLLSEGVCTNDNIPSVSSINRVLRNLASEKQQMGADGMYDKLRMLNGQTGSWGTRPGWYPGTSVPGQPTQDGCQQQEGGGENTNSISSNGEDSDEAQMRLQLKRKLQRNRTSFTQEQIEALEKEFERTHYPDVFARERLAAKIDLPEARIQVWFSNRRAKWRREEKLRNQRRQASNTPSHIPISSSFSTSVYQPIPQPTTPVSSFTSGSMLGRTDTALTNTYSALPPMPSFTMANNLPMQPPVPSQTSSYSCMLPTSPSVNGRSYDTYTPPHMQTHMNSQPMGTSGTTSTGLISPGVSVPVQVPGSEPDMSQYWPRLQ

Assay [11] in a line: ATG_PXRE_CIS: Attagene CIS-FACTORIAL HepG2 Assay for human Pregnane X Receptor Element (PXRE) (AID 2282957). To be noted: HepG2 Attagene CIS-FACTORIAL PXRE reporter, mRNA; actives raise or lower the signal. In short, it runs like this:
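Cells: HepG2, transiently transfected reporter units under cis promoter control. Exposure: 24 h. Detection: reporter mRNA via RT-PCR/CE fluorescence; bidirectional fitting, DMSO-referenced.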

The nature of assay [12]: ATG_RORE_CIS: Attagene CIS-FACTORIAL HepG2 Assay for human RAR-related Orphan Receptor Element (RORE) (AID 2282959). To be noted: HepG2 Attagene cis-factorial RORE reporter, mRNA; actives raise or lower the signal. The essentials:
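Measured here: transcript induction of a cis-regulated reporter in HepG2 cells transiently transfected via FuGene 6. After 24 h, RNA was processed by RT-PCR and fluorescent capillary electrophoresis; DMSO defined baseline activity.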

Assay [13] can be described thus: ATG_Sox_CIS: Attagene CIS-FACTORIAL HepG2 Assay for human SRY-box transcription factor (SOX) (AID 2282960). To be noted: HepG2 Attagene cis-factorial SOX reporter, mRNA; actives raise or lower the signal. The essentials: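 Using transiently transfected HepG2 cells, reporter transcription driven by cis elements was assessed 24 h after dosing. Signal was fluorescence of capillary-separated RT-PCR products, with DMSO defining baseline activity.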

Assay [14] concerns the target Transcription factor Sp1 (Homo sapiens) (UniProt P08047). As to the kind of experiment: ATG_Sp1_CIS: Attagene CIS-FACTORIAL HepG2 Assay for human Specificity Protein 1 (Sp1) (AID 2282961). To be noted: HepG2 Sp1 cis-reporter transcription, actives raise or lower the signal. In short, it runs like this:
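After transient transfection of HepG2 cells with cis-promoter reporter units and 24 h chemical treatment, reporter transcripts were quantified by RT-PCR and capillary electrophoresis fluorescence. Gain- and loss-of-signal fitted against DMSO.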

The nature of assay [15]: ATG_SREBP_CIS: Attagene CIS-FACTORIAL HepG2 Assay for human Sterol Regulatory Element Binding (SREBP) (AID 2282962). To be noted: HepG2 Attagene cis-factorial SREBP reporter, mRNA; actives raise or lower the signal. In short, it runs like this: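 HepG2 cells transiently transfected with multiplexed cis-promoter reporter units sensing endogenous transcription factors; reporter mRNA measured 24 h after dosing by RT-PCR, 6-FAM labeling, HpaI digestion and capillary electrophoresis. Bidirectional fit versus DMSO.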

Assay [16] has as its target Signal transducer and activator of transcription 3 (Homo sapiens) (UniProt P40763). In words: ATG_STAT3_CIS: Attagene CIS-FACTORIAL HepG2 Assay for human Signal Transducer and Activator of Transcription 3 (STAT3) (AID 2282963). The note with it: HepG2, Attagene cis-factorial STAT3 reporter transcription; actives raise or lower the signal. In short, it runs like this: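 Transcript-level reporter assay. HepG2 transient MRTU transfection, 24 h exposure, fluorescence detection after RT-PCR and CE; DMSO baseline.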

The nature of assay [17]: ATG_TA_CIS: Attagene CIS-FACTORIAL HepG2 Assay for human TA Basal Promoter (AID 2282964). To be noted: HepG2 Attagene CIS-factorial TA basal promoter reporter; actives raise or lower the signal. The essentials: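 HepG2 cells transiently transfected with multiplexed cis-promoter reporter units, dosed 24 h. Reporter mRNA measured by RT-PCR, 6-FAM labelling, HpaI digestion and capillary electrophoresis; bidirectional fit versus DMSO baseline, serving as background control.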

Assay [18] in a line: ATG_M_06_CIS: Attagene CIS-FACTORIAL HepG2 Assay for M06 Transcription Factor (Internal Marker) (AID 2282950). To be noted: HepG2 Attagene CIS-FACTORIAL M06 internal marker reporter; actives raise or lower the signal. In short, it runs like this: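 HepG2 cells transiently transfected with cis-regulated multiple reporter transcription units were exposed to chemical for 24 h; reporter mRNA was quantified by RT-PCR, 6-FAM primer labelling, HpaI digestion and capillary electrophoresis, fitted bidirectionally against DMSO.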

Assay [19] can be described thus: ATG_PPRE_CIS: Attagene CIS-FACTORIAL HepG2 Assay for human Peroxisome Proliferator-activated Response Element (PPRE) (AID 2282958). To be noted: HepG2 PPRE cis-element reporter, Attagene transcription factor profiling; actives raise or lower the signal. The essentials:
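After human HepG2 hepatoma cells were transiently transfected with cis-promoter reporter constructs, they were exposed to test chemicals for 24 hours. Reporter RNA was then reverse-transcribed, PCR-amplified, FAM-labeled, HpaI-digested and quantified by capillary electrophoresis.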

Structures are written as SMILES. Values joined by “and” are separate entries in the source; they are usually repeats but may differ in a detail not shown here. Equal entries are not always repeated. The source holds several records for some structures; these can differ, active in one and inactive in another. Active and inactive are the calls of the source. How the source made its calls: active means hit-call score of the fitted dose curve at least 0.9, where 1 is the maximum; inactive means score below 0.9.

Hypoxia-inducible factor 1-alpha (Homo sapiens), sequence (Q16665 whole entry, looked up): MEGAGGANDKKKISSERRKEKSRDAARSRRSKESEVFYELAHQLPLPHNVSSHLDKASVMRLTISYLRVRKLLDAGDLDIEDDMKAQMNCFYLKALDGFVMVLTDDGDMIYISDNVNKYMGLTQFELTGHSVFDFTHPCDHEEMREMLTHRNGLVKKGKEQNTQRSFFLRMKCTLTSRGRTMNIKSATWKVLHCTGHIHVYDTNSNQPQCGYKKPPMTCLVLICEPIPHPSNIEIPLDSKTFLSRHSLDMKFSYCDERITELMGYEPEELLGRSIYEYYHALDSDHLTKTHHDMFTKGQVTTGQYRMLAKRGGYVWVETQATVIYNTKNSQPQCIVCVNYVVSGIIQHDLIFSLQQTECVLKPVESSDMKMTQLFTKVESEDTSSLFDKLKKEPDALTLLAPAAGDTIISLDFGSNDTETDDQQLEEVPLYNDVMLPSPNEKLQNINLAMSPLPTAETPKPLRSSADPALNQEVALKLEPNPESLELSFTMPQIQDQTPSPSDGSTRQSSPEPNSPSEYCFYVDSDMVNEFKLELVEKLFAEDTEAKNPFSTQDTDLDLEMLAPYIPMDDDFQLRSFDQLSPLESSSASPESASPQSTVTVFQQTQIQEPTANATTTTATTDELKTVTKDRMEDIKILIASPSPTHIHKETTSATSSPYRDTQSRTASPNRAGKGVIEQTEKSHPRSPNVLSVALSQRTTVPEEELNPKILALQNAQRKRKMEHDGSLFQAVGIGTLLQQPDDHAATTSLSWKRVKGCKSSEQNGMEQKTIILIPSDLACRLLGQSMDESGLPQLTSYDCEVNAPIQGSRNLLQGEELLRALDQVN
Transcription factor Sp1 (Homo sapiens), sequence (P08047 whole entry, looked up): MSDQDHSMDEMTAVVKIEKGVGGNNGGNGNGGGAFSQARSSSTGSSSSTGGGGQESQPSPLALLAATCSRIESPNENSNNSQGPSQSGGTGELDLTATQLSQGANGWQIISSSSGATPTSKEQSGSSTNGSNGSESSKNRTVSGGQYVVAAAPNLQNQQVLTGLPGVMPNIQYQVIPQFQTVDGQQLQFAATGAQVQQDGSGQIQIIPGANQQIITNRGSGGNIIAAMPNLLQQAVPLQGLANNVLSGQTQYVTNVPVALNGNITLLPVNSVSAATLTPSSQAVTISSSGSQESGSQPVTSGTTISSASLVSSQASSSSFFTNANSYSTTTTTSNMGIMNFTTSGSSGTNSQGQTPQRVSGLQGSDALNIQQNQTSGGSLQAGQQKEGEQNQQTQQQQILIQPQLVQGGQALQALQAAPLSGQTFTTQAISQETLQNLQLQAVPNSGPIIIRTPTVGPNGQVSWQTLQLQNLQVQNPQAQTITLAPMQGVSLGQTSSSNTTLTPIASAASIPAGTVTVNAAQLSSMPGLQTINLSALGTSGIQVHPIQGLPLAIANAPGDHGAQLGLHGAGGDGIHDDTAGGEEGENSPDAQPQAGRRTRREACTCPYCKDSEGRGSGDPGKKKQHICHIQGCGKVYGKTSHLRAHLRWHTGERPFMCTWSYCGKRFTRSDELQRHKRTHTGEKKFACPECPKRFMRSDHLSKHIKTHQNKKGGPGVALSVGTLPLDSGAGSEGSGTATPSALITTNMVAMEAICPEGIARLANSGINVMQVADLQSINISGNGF
Hepatocyte nuclear factor 6 (Homo sapiens), sequence (Q9UBC0 whole entry, looked up): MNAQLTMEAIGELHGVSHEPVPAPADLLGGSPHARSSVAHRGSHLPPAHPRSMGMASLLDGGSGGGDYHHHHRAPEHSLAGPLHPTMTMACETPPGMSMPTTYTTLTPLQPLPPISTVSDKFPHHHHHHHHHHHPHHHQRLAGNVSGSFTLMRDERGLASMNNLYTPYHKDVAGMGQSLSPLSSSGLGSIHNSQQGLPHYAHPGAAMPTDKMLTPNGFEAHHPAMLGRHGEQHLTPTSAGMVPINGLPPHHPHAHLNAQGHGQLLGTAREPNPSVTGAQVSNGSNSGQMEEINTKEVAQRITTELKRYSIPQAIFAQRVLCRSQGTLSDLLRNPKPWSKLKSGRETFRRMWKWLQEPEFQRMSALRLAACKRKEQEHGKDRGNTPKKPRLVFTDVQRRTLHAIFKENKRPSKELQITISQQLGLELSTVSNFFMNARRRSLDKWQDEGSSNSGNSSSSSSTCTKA
Signal transducer and activator of transcription 3 (Homo sapiens), sequence (P40763 whole entry, looked up): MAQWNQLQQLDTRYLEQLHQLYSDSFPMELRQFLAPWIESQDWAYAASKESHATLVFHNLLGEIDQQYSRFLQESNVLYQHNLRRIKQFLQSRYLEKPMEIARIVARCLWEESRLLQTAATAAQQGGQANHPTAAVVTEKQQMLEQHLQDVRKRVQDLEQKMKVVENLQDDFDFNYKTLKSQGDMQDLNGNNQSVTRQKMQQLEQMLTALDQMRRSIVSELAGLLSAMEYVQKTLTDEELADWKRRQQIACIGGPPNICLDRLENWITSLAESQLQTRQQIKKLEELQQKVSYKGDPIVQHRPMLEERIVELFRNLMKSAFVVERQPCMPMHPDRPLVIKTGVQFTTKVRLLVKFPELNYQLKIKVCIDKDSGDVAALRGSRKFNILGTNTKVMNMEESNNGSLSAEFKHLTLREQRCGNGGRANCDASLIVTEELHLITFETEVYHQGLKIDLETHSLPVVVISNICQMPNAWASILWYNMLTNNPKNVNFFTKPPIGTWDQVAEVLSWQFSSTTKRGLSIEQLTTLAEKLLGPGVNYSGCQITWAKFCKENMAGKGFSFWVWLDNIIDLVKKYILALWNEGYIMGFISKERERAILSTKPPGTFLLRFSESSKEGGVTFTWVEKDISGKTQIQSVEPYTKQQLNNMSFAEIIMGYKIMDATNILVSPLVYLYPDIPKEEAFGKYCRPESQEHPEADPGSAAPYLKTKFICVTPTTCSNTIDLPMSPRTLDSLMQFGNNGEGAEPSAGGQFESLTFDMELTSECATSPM

`CCOC(=O)CC(O)(CC(=O)OCC)C(=O)OCC`: the molecule was classed as inactive in assay [1], in assay [2], in assay [3], in [4], in [5] and in assay [6]. Moreover, the molecule was classed as inactive in assay [7], in assay [8], in [9], in [10], in assay [11] and in assay [12]. For the same molecule, the call in [13], in assay [14], in assay [15], in [16] and in assay [17] was inactive. The AC50 in assay [11] is 50.4 µM (active).
Turning to `O=[N+]([O-])c1ccc(O)cc1`, the molecule was classed as inactive in assay [1], in assay [3], in [4], in [18], in [5] and in assay [6]. Moreover, the molecule was called inactive in [7], in assay [8], in assay [9], in assay [10], in assay [11] and in assay [19]. Besides, the molecule was called inactive in [13], in assay [14], in assay [15], in assay [16] and in assay [17]. For the same molecule, the AC50 in assay [5] is 151 µM (active).
Regarding `ClC1=C(Cl)C(Cl)(Cl)C(Cl)=C1Cl`, the concentration at half-maximal activity (AC50) in assay [1] is 11.1 µM (active) and 6.27 µM (active); in assay [3], 14.6 µM (active) and 11.1 µM (active); in [6], 8.06 µM (active); in assay [7] it was 8.88 µM (active) and 5.39 µM (active); in [8], 20.2 µM (active) and 6.9 µM (active); in assay [9], 13.5 µM (active). Besides, the concentration at half-maximal activity (AC50) in assay [10] is 18.4 µM (active) and 6.7 µM (active); in assay [11], 16.2 µM (active) and 6.82 µM (active); in assay [14], 15.7 µM (active) and 7.29 µM (active); in assay [15], 11.1 µM (active); in assay [16] it was 21.7 µM (active). In addition, the call in [2], in assay [4], in assay [5], in [6], in [9] and in [19] was inactive. Also, the call in [12], in assay [13], in assay [15], in [16] and in [17] was inactive.
